Structures can show the parent of a compound that is named as a salt. ± gives the standard deviation of the averaged measurements.
Test system: Listeria monocytogenes 10403S
Experiment: growth inhibition relative to ceftriaxone-alone control; higher = stronger potentiation of ceftriaxone growth inhibition
Conditions: 10 µM; ceftriaxone 1 ug/ml; 12 h
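Further: End-point A600 read in BHI broth at 37 °C with 2% DMSO, inhibition computed as (1 − OD with compound plus ceftriaxone ÷ OD with ceftriaxone only) × 100.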

Structure (SMILES) | growth inhibition
CCc1cnn2c(NCc3ccc[n+]([O-])c3)cc(N3CCCC[C@H]3CCO)nc12 | -2.28 ± 10%
CCS(=O)(=O)c1ccc(OC)c(Nc2nccc(N(C)c3ccc4c(C)n[nH]c4c3)n2)c1 | 0.981 ± 2.5%
Cc1nnc(-c2cccc(-c3ccc(C(=O)NCC4CC4)cc3)c2)o1 | 3.5 ± 10%
Cc1cc(Nc2cc(N3CCN(C)CC3)nc(Sc3ccc(NC(=O)C4CC4)cc3)n2)n[nH]1 [VX-680 (MK-0457, Tozasertib)] | 52.7 ± 17%
COc1cccc(-c2cc(=O)c3ccccc3o2)c1N | 6.7074 ± 0.0026%
CN(C)C(=O)O[C@@H]1CN[C@@H](C#Cc2cc3ncnc(Nc4ccc(OCc5cccc(F)c5)c(Cl)c4)c3s2)C1 | -5.56 ± 8.1%
Cc1ccc(O)cc1Nc1ccnc2ccc(S(C)(=O)=O)cc12 | -11.4 ± 13%
Cn1c(-c2nonc2N)nc2cnccc21 | -5.76 ± 4.5%
NS(=O)(=O)c1ccc(Nc2cc(-c3ccc(O)c(F)c3)n[nH]2)cc1 | 10.1 ± 4.6%
CCn1cc(-c2ccnc3[nH]c(-c4cccc(CN(C)C)c4)cc23)c(-c2ccc(NC(=O)N(C)C)cc2)n1 | 26.7 ± 18%
COc1ccc(-c2ccc3c(NC(=O)C4CC4)n[nH]c3n2)cc1 | -7.27 ± 8.3%
O=C(O)[C@]1(Cc2cccc(Nc3nccs3)n2)CC[C@@H](Oc2cccc(Cl)c2F)CC1 | 89.4 ± 3%
CNC(=O)c1ccccc1Nc1nc(Nc2ccc(N3CCOCC3)cc2OC)ncc1Cl | -3.4 ± 13%
Cc1ccc(NC(=O)c2ccc(CN3CCN(C)CC3)cc2)cc1Nc1nccc(-c2cccnc2)n1 [Imatinib Mesylate] | 29.9 ± 17%
CCN(CC)Cc1ccc(Nc2nccc(-c3cnn4ncccc34)n2)cc1 | -11.5 ± 14%
O=C(O)c1ccc2c(c1)nc(Nc1cccc(Cl)c1)c1ccncc12 [CX-4945 (Silmitasertib)] | 76.2 ± 9.6%
O=C1NC(=O)C(c2cccc(Cl)c2)=C1Nc1ccc(O)c(Cl)c1 | -7.55 ± 15%
O=C(O)c1ccc(Nc2ncc3c(n2)-c2ccc(Cl)cc2C(c2c(F)cccc2F)=NC3)cc1 | 91.3 ± 3.5%
C[C@@H](Oc1cc(-n2cnc3ccc(OC[C@@H](O)CO)cc32)sc1C(N)=O)c1ccccc1Cl | -3.67 ± 1.5%
CC(=O)Nc1cccc(-n2c(=O)n(C3CC3)c(=O)c3c(Nc4ccc(I)cc4F)n(C)c(=O)c(C)c32)c1 | 31.3 ± 12%
COc1cc(Nc2ncc3c(C)nc(-c4cccc(C(F)(F)F)c4)n3n2)cc(OC)c1OC | -2.03 ± 8.5%
CN1CCN(Cc2ccc(-c3cc4ncnc(Nc5ccc(OCc6cccc(F)c6)c(Cl)c5)c4s3)o2)CC1 | 3 ± 2.7%
CNC(=O)c1cncc(/C=C/c2c(C)cccc2C)c1 | -1.2 ± 3.7%
CCn1c(-c2nonc2N)nc2ccccc21 | -9.18 ± 6.6%

Reference: the supplement of paper PMC5641865, “A screen for kinase inhibitors identifies antimicrobial imidazopyridine aminofurazans as specific inhibitors of the Listeria monocytogenes PASTA kinase PrkA” (The Journal of Biological Chemistry, 2017)
